Compound activity: PubChem, National Center for Advancing Translational Sciences (NCATS)
HT1080 IDH1KD tx – qHTS for induction of synthetic lethality in tumor cells producing 2HG: qHTS for the HT-1080-IDH1KD cell line; HT-1080 IDH1 knockdown viability, ATP luminescence, 48 h; Potency, µM (titrated, usually from 46.1 µM), actives largely listed as cytotoxic; hit rate 2% among 360,000; AID 686971, 2013
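Assay cells: HT-1080 with IDH1 knockdown, 750 per well, RPMI/5% FBS. Exposure: 48 h at 37 °C following 2 h pre-incubation. Read: CellTiter-Glo luminescence; fitted concentration-response, curve class assigned.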
TDP1 cell noCPT – qHTS for Inhibitors of human tyrosyl-DNA phosphodiesterase 1 (TDP1): qHTS in cells in absence of CPT. Potency, µM (titrated, usually from 46.2 µM), actives largely listed as inhibitors. DT40 Tdp1-/- hTDP1 cells, no CPT, ATP luminescence, 48 h. hit rate 15% among 420,000. AID 686978, 2013; further: nearly all actives have a fitted effect of over 55% in size
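Camptothecin absent (DMSO only). Human TDP1-complemented DT40 knockout cells, 400 cells/well, 37 °C for minimum 48 hr; ATP measured via CellTiter-Glo, 30 min dark incubation, luminescence.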
TDP1 cell CPT – qHTS for Inhibitors of human tyrosyl-DNA phosphodiesterase 1 (TDP1): qHTS in cells in presence of CPT | AID 686979, 2013 | Potency, µM (top dose mostly 46.2 µM), usual class: inhibitors | chicken DT40 Tdp1-/-;hTDP1 cells + 20 nM CPT, ATP luminescence, 48 h | hit rate 12% among 420,000; further: nearly all actives have a fitted effect of over 55% in size
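Cell growth measured by CellTiter-Glo luminescence after a minimum 48 h, 37 C compound exposure with 20 nM CPT in Tdp1-knockout DT40 cells stably expressing hTDP1, seeded 400/well; qHTS titration format.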
IL1B secr inh – qHTS for Inhibitors of Inflammasome Signaling: IL-1-beta AlphaLISA Primary Screen | AID 743279, 2014 | hit rate 4.7% among 360,000 | THP-1 LPS/ATP IL-1B secretion, AlphaLISA, 16 h; active compounds read low | activity change, % at 57.5 µM; in the data active means activity change below about -50%; inconclusive means mostly about -30% to -49%
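Secreted IL-1B measured by AlphaLISA bead assay after 16 h compound exposure of THP-1 cells; compounds (final up to 57.5 uM) added 1 h before LPS (250 ng/mL) and ATP (1.25 mM) stimulation; lower signal means less secretion.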
HT1080NT lethal – qHTS for induction of synthetic lethality in tumor cells producing 2HG: qHTS for the HT-1080-NT fibrosarcoma cell line | HT-1080-NT fibrosarcoma viability, CellTiter-Glo ATP luminescence, 48 h | hit rate 1.6% among 360,000 | Potency, µM (titrated, usually from 46.1 µM), hits mostly cytotoxic | AID 686970, 2013;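 further: NT is the 2HG producing partner of a matched IDH1 knockdown line; nearly all actives have a fitted effect of over 55% in size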
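750 cells/well, RPMI + 5% FBS; 2 h settle, compound pin-transfer, 48 h at 37 degrees C. CellTiter-Glo 10 min RT, luminescence. Normalized to DMSO and media-only wells.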
ELG1 DNA repair – qHTS screen for small molecules that inhibit ELG1-dependent DNA repair in human embryonic kidney (HEK293T) cells expressing luciferase-tagged ELG1; HEK293T ELG1-luciferase reporter, luminescence, 16 h; DNA damage induced by 5-fluorouridine; Potency, µM (doses to about 46.1 µM), most hits filed as inhibitors; hit rate 2.3% among 330,000; AID 504467, 2011; further: nearly all actives have a fitted effect of over 55% in size
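Luminescence from the luciferase reporter, measured 30 min after ONE-Glo reagent at room temperature, was the read-out. Beforehand, 2,000 cells per well were exposed for 16 hr at 37 °C to 5-fluorouridine together with compound or vehicle.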
Of the large screens only hits and unclear results are named; the others gave an inactive call. In the library only some 19% were active in any assay of this set; here they are far more common. Unless noted, the call rests on the fitted dose curve; in most records, active means well fitted curve in the direction sought with a large enough effect; inconclusive means small, poorly fitted or top-dose-only effect, or another doubt; inactive means no such curve, though single readings can be large; an effect the other way counts as inactive or inconclusive.

Cc1cc(C)c2c(=O)n(CC(=O)Nc3cccc(F)c3)sc2n1	HT1080 IDH1KD tx inconclusive, TDP1 cell noCPT 2.3µM, TDP1 cell CPT 2.3µM, HT1080NT lethal inconclusive, ELG1 DNA repair inconclusive
N#Cc1c(-c2ccccc2)nc(SCc2nc(N)nc(N3CCCCC3)n2)[nH]c1=O	HT1080 IDH1KD tx inconclusive, TDP1 cell noCPT inconclusive, TDP1 cell CPT 11.6µM
C=CCSc1nnc(-c2cnn(-c3ccccc3)c2-n2cccc2)n1C	none
CCc1ccc(NC(=O)c2nn(-c3ccc(OC)cc3)c(=O)c3c2c2ccccc2n3C)cc1	none (no result: HT1080 IDH1KD tx, IL1B secr inh, HT1080NT lethal, ELG1 DNA repair)
C[C@H](CO)N1C[C@H](C)[C@@H](CN(C)C(=O)Nc2ccc3c(c2)OCO3)Oc2c(NC(=O)Cc3ccccc3)cccc2C1=O	none
CCOC(=O)c1ccc(S(=O)(=O)NNC(=O)c2cccc(N(C)C)c2)cc1	IL1B secr inh -141.2
CCn1c(CC(=O)Nc2ccc(OC)cc2)nnc1SCC(=O)N1CCOCC1	none
CC(C)OCC(O)CN1CCN(CCN2C(=O)c3cccc4cccc(c34)C2=O)CC1 (centres undefined)	TDP1 cell noCPT inconclusive
CCC(OCC(O)CN1CCN(CCN2C(=O)c3cccc4cccc(c34)C2=O)CC1)c1ccccc1 (centres undefined)	TDP1 cell noCPT 6.51µM, TDP1 cell CPT 10.3µM, IL1B secr inh -92.0, ELG1 DNA repair 20.6µM
Cc1cc(Cl)ccc1OCC(=O)N1CCOc2ccc(CN3C[C@@H](C)O[C@@H](C)C3)cc2C1	TDP1 cell noCPT inconclusive (no result: HT1080 IDH1KD tx, IL1B secr inh, HT1080NT lethal, ELG1 DNA repair)
CC1Cn2c(nc3c2c(=O)[nH]c(=O)n3C)O1 (centres undefined)	none
CCn1c(C)cc(C(=O)COC(=O)CNC(=O)c2ccco2)c1C	none (no result: ELG1 DNA repair)
NC(N)=NCC(O)CN(c1ccccc1)c1ccccc1 (centres undefined)	TDP1 cell noCPT 15µM, TDP1 cell CPT inconclusive, IL1B secr inh -82
Cc1ccc(C)c(CSc2cn(CCNC(=O)c3cccs3)c3ccccc23)c1	TDP1 cell noCPT 23µM, TDP1 cell CPT inconclusive (no result: HT1080 IDH1KD tx, IL1B secr inh, HT1080NT lethal, ELG1 DNA repair)
Cc1cccn2c(=O)c(C=O)c(N3CCSCC3)nc12	IL1B secr inh -50
NC(=O)c1cc(-c2csc(NCCc3ccccc3)n2)ccc1O	TDP1 cell noCPT inconclusive, TDP1 cell CPT inconclusive
CCOc1ccc(N=Nc2ccc(O)c3ncccc23)cc1	HT1080 IDH1KD tx inconclusive, TDP1 cell noCPT inconclusive, TDP1 cell CPT inconclusive, HT1080NT lethal inconclusive, ELG1 DNA repair inconclusive
Cc1ccccc1CS(=O)(=O)c1nnc([C@H](Cc2ccccc2)NC(=O)OC(C)(C)C)o1	HT1080 IDH1KD tx 1.8µM, TDP1 cell noCPT 2.1µM, TDP1 cell CPT 0.65µM, IL1B secr inh inconclusive, HT1080NT lethal 5µM, ELG1 DNA repair inconclusive
C(#Cc1ccccc1)C[N+]1(CC#Cc2ccccc2)CCCC1	HT1080 IDH1KD tx inconclusive, TDP1 cell noCPT 1.03µM, TDP1 cell CPT 1.84µM, IL1B secr inh inconclusive, ELG1 DNA repair inconclusive
CCN1C(=O)[C@H]2[C@@H](c3ccc(C(F)(F)F)cc3)N[C@]3(CCCN(Cc4ccc(F)cc4)C3=O)[C@H]2C1=O	TDP1 cell noCPT 9.2µM, TDP1 cell CPT 20.6µM (no result: ELG1 DNA repair)
NS(=O)(=O)c1ccc(N=Nc2ccc(O)c3ncccc23)cc1	HT1080 IDH1KD tx 23µM, TDP1 cell noCPT 2.3µM, TDP1 cell CPT 2.6µM, HT1080NT lethal inconclusive, ELG1 DNA repair inconclusive
CCOC(=O)c1ccc(NC2c3ccccc3C(=O)N2c2cccnc2)cc1 (centres undefined)	TDP1 cell noCPT 10µM, TDP1 cell CPT 12µM
CC(C(=O)NCC1CCCO1)N(C(=O)c1snc(C(N)=O)c1N)c1ccccc1 (centres undefined)	none
N#Cc1c(CSCC(=O)O)cc(=O)n2c1[nH]c1ccccc12	none
CC(=O)c1ccc(S(=O)(=O)N2CCNC(=O)C2)cc1	none
